From PubChem BioAssay come the findings set out here.

Activity calls are given as the source filed them. Unless noted, how the calls were made is not given here.

A short description of test [1]: HepG2 liver cancer cell viability effects, profiling panel, resazurin fluorescence, 24 h, PK04 Diversity Set (AID 1172). Further: test concentration not given here. The following applies: higher = more signal.
Test [2] is described as follows: basal S. cerevisiae growth modulation, no modifier, primary screen, OD600, strain BY4716, 24 h, basal condition (AID 1173). The following applies: OD600, 24 h, higher = more signal, called active from +8 up or from −8 down.
Test [3] can be described thus: MM1S myeloma cell viability, profiling panel, resazurin fluorescence, basal, 24 h, PK04 Diversity Set (AID 1174).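 Further: MM1S multiple myeloma cell line; test concentration not given here.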 Conditions: higher = more signal, called active from +8 up or from −8 down. (Alamar Blue is a resazurin reagent that responds to reducing activity.)
The target of test [4] is Dihydroorotate dehydrogenase (quinone), mitochondrial (Plasmodium falciparum (isolate 3D7)) (UniProt Q08210). The test can be described thus: PfDHODH enzyme inhibitors, primary screen, biochemical, C-terminal His tag, absorbance 600 nm (AID 1175).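 Further: recombinant parasite enzyme with a five histidine tag at its C terminus; test concentration not given here.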 The following applies: DCIP absorbance 600 nm, higher = more signal, called active from +8 up or from −8 down.
Test [5] is described as follows: P. aeruginosa biofilm formation inhibitors, primary screen, strain PAO1, LB-PBS medium, absorbance 600 nm (AID 1176). Further: test concentration not given here. The following applies: P. aeruginosa PAO1 growth/biofilm, A600, 12 h; higher = more signal.
Test [6] can be described thus: S. cerevisiae RM11-1a growth modifiers, primary screen, strain RM11-1a, OD600, basal, 24 h (AID 1177).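 Further: cultures grown under basal conditions with no added stressor; test concentration not given here.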 Conditions: OD600, 24 h, higher = more signal, called active from +8 up or from −8 down.
The nature of test [7]: E. coli acrAB mutant growth effects, primary screen, E. coli filamentation inducers, strain DRC39, OD650, 24 h (AID 1178).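 Further: growth measured as culture turbidity by optical density at 650 nm; test concentration not given here.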 Conditions: higher = more signal, called active from +8 up or from −8 down.
Test [8] in a line: E. coli acrAB mutant growth effects, primary screen, E. coli filamentation inducers, strain DRC39, OD650, 48 h (AID 1179).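 Further: screen aims at cell division blockers that make cells filament.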 The following applies: E. coli DRC39 delta-acrAB growth, higher = more signal, called active from +8 up or from −8 down.
The nature of test [9]: RPMI8226 myeloma cell viability, profiling panel, resazurin fluorescence, basal, 24 h, PK04 Diversity Set (AID 1180).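 Further: RPMI8826 multiple myeloma cell line at 5000 cells per well; test concentration not given here.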 The following applies: higher = more signal.
For test [10], the target named is E3 ubiquitin-protein ligase XIAP (Homo sapiens) (UniProt P98170). Nature of the test: XIAP binders, primary screen, biophysical, small-molecule microarray, fluorescence 635 nm (AID 1181).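 Further: score merges 667 nm emission and signal to noise over triplicate slides.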 Conditions: small-molecule microarray binding, higher = more signal.
E3 ubiquitin-protein ligase XIAP (Homo sapiens), sequence (P98170 whole entry, looked up): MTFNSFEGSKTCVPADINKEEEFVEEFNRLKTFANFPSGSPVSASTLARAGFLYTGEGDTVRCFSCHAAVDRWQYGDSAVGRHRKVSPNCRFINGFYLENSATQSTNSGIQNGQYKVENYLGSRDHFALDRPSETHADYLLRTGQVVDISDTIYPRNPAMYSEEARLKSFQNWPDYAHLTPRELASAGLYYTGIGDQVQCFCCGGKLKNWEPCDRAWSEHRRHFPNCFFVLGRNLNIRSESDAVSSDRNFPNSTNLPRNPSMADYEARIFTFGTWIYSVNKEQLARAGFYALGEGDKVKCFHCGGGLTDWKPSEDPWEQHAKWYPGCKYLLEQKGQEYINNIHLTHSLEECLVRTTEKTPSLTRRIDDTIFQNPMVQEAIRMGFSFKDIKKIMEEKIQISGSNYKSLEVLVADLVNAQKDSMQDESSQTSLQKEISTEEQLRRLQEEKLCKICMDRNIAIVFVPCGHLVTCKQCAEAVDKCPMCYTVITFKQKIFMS

Dihydroorotate dehydrogenase (quinone), mitochondrial (Plasmodium falciparum (isolate 3D7)), sequence (Q08210 whole entry, looked up): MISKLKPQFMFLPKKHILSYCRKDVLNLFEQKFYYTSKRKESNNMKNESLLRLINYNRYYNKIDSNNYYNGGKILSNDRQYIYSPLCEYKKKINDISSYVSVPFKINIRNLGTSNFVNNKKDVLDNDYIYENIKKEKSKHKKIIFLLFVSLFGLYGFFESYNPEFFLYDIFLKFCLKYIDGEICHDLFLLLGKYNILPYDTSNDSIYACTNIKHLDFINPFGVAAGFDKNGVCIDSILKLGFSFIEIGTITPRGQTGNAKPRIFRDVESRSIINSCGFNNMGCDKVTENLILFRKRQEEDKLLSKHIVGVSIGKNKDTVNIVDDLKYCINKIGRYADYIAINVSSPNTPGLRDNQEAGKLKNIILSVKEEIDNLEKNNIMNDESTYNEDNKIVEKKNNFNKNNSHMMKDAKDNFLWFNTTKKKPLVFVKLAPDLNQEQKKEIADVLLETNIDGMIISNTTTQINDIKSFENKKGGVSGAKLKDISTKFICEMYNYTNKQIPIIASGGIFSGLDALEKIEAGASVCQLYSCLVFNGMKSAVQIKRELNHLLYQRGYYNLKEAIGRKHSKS

On to `CCO[C@H](c1cc(OC)cc([N+](=O)[O-])c1OC)[C@H](C)C=CCC(=O)OC`, for which the z-score is -0.0508 in test [1]; -2.19 (inactive) in test [2]; -1.43 (inactive) in [3]; 0.18 (inactive) in test [5]; 0.343 (inactive) in [6]; 0.884 (inactive) in test [7]. In addition, the z-score in test [8] is 0.38 (inactive); in [9], -0.622. For the same compound, the figures for the composite z-score in test [4] and in test [10] were -0.278 (inactive) and 0.601, respectively.

For `C[C@@H](c1ccccc1)N1C(=O)[C@H]2[C@H]3[C@H](O)[C@H](O)CC(=O)[C@H]3CC[C@H]2C1=O`, the z-score was -0.137 in test [1]; -0.491 (inactive) in [2]; 0.162 (inactive) in test [3]; 0.128 (inactive) in [5]; -0.218 (inactive) in test [6]; 0.366 (inactive) in test [7]. For the same compound, the results for the z-score in [8] and in test [9] were 0.53 (inactive) and 0.033, respectively. The composite z-score in [4] was -0.736 (inactive); in [10], 0.0641.

For the compound `C=CC[C@@H]1C=C[C@H](ON=C(C)CCC(=O)OC[C@H]2O[C@H](C#Cc3ccccc3)C=C[C@@H]2Oc2ccc(C)cc2)[C@@H](CO)O1`, the z-score in test [1] is -0.0055; in test [2], 1.09 (inactive); in test [3] it was 0.212 (inactive); in test [5], -0.242 (inactive); in test [6], 1.23 (inactive); in [7], 0.911 (inactive). The z-score in test [8] is -1.55 (inactive); in [9], -0.177. Further, the composite z-score in [4] was 0.103 (inactive); in [10] it was 0.132.

On to `COC(=O)[C@@H]1CC[C@H](C)[C@@H](c2ccc(C)cc2)N1C(=O)c1ccc(C=NO[C@H](C)c2cn([C@@H]3COC[C@H]3O)nn2)cc1`, for which the z-score in [1] was -0.324; in [2] it was -0.225 (inactive); in [3] it was -0.943 (inactive); in test [5] it was 0.289 (inactive); in test [6], 1.17 (inactive); in test [7], 0.879 (inactive). In addition, the z-score is 0.246 (inactive) in [8] and -0.798 in [9]. Besides, the composite z-score in [4] was 0.0465 (inactive); in [10], 0.199.

For the compound `O=C1C=C[C@@H](O)[C@@H]2[C@@H]3C(=O)N(c4ccc(F)cc4F)C(=O)[C@@H]3CC[C@@H]12`, the z-score is -0.862 in [1]; -1.76 (inactive) in test [2]; -0.138 (inactive) in test [3]; 0.565 (inactive) in test [5]; -2.01 (inactive) in test [6]; -0.664 (inactive) in [7]. For the same compound, the z-score in test [8] is -0.52 (inactive); in test [9], -0.956. Further, the results for the composite z-score in [4] and in [10] were -1.11 (inactive) and -0.102, respectively.

Regarding `O=C(NN=C1C[C@@H](O)[C@@H](O)[C@@H]2[C@@H]3C(=O)N(C4CCCCC4)C(=O)[C@@H]3CC[C@@H]12)OCc1ccccc1`, the z-score is -0.141 in test [1]; -0.922 (inactive) in test [2]; -0.0864 (inactive) in test [3]; -0.814 (inactive) in test [5]; 0.0487 (inactive) in test [6]; 0.193 (inactive) in test [7]. Moreover, the z-score in test [8] is 0.332 (inactive); in [9] it was -0.678. Besides, the composite z-score in test [4] is -0.223 (inactive); in test [10], -0.505.

With `COC(=O)[C@H](C)NC(=O)CCC1CC(OC(=O)NCc2ccc3c(c2)OCO3)CC2(CCCC(COC(=O)NCCc3ccccc3OC)O2)O1` (stereo not given in full), the z-score in test [1] was -0.134; in test [2], -0.148 (inactive); in test [3], -0.344 (inactive); in test [5], 0.238 (inactive); in test [6], 0.0525 (inactive); in [7] it was 0.775 (inactive). The z-score in [8] was 0.451 (inactive); in [9] it was -0.229. Moreover, the composite z-score in test [4] is -1.07 (inactive); in [10], -0.252.

On to `CC(C)CCN1CCc2nc(COc3ccccc3)c3c(c2C1)CO[C@@H](C)C3`, for which the z-score is -0.226 in [1]; -0.83 (inactive) in test [2]; 0.291 (inactive) in test [3]; 0.462 (inactive) in test [5]; 0.288 (inactive) in test [6]; 1.1 (inactive) in test [7]. The z-score in test [8] was -0.341 (inactive); in test [9], 0.327. The composite z-score in test [4] was 0.0368 (inactive); in test [10], -0.161.

With `CO[C@@H]1COC(=O)CC=C[C@@H](C)[C@@H]2C=C[C@H](O)[C@@H](COC(=O)CC=C[C@H]1C)O2`, the z-score in test [1] was 0.807; in test [2], -1.65 (inactive); in [3], 0.992 (inactive); in test [5], 0.765 (inactive); in test [6], -0.72 (inactive); in [7], 0.619 (inactive). Moreover, the z-score in [8] was 0.799 (inactive); in [9], 0.366. Moreover, the composite z-score was -0.0239 (inactive) in test [4] and 0.0177 in test [10].

Take `CCOC(=O)NN=C1C[C@@H](O)[C@@H](O)[C@@H]2[C@@H]3C(=O)N(Cc4ccc5c(c4)OCO5)C(=O)[C@@H]3CC[C@H]12`: the z-score in test [1] was 0.514; in [2] it was 0.923 (inactive); in test [3], -0.343 (inactive); in [5], -0.981 (inactive); in test [6], 0.169 (inactive); in [7], 0.298 (inactive). The values for the z-score in [8] and in [9] were 0.19 (inactive) and 0.3, respectively. Moreover, the composite z-score in [4] is 0.005 (inactive); in test [10], -0.0294.

On to `CCOC(=O)[C@H](CC(C)C)NC(=O)CCC1CC(OC(=O)NCCc2ccc(F)cc2)CC2(CCCC(COC(=O)NCC3CCCCC3)O2)O1` (stereo not given in full), for which the z-score in [1] is 1.1; in [2], 0.776 (inactive); in test [3], 0.0789 (inactive); in [5], 0.201 (inactive); in test [6] it was -0.547 (inactive); in [7], -0.0313 (inactive). Besides, the z-score in test [8] was -1.02 (inactive); in [9], 0.738. Moreover, the composite z-score in [4] was -0.161 (inactive); in [10], -0.153.
